# In publication PMC11062922 (Nature Chemical Biology, 2023):
# Where two headings read alike, the source gives them in different places.
# How the values were obtained:
# Design in all cases: species or system human, MV4-11 + K-562 + COLO205 + SK-N-BE2 + OVCAR-8
# PDGFRB = details: read-out: apparent Kd; compound concentrations: 100 nM and 1000 nM (sheet 'Samples'), CATDS: 1; n = 1
# NLK = details: read-out: apparent Kd, n = 1
# STK4 = details: read-out: apparent Kd; compound concentrations: 100 nM and 1000 nM (sheet 'Samples'), CATDS: 0.289467796660549; n = 1
# TNIK = details: read-out: apparent Kd; compound concentrations: 100 nM and 1000 nM (sheet 'Samples'), CATDS: 0.457886576185151; n = 1
# MAPK14 = details: read-out: apparent Kd, n = 1
# MAPKAPK2 = details: read-out: apparent Kd, n = 1
# NQO2 = details: read-out: apparent Kd, n = 1
# PHKG2 = details: read-out: apparent Kd; compound concentrations:100 nM and 1000 nM (sheet 'Samples'); n = 1
# PIM2 = details: read-out: apparent Kd, n = 1
# PIM3 = details: read-out: apparent Kd; compound concentrations:100 nM and 1000 nM (sheet 'Samples'); n = 1
# PKN3 = details: read-out: apparent Kd; compound concentrations:100 nM and 1000 nM (sheet 'Samples'); n = 1
# RIPK2 = details: read-out: apparent Kd; compound concentrations:100 nM and 1000 nM (sheet 'Samples'); n = 1
# NQO1 = details: read-out: apparent Kd; compound concentrations: 100 nM and 1000 nM (sheet 'Samples'), CATDS: 1; n = 1
# PBK = details: read-out: apparent Kd, compound concentrations: 100 nM and 1000 nM (sheet 'Samples'), n = 1
# PIK3CD = details: read-out: apparent Kd, n = 1
# TGFBR1 = details: read-out: apparent Kd; compound concentrations:100 nM and 1000 nM (sheet 'Samples'); n = 1
# PKM = details: read-out: apparent Kd; compound concentrations:100 nM and 1000 nM (sheet 'Samples'); n = 1
# MAPK7 = details: read-out: apparent Kd; compound concentrations: 100 nM and 1000 nM (sheet 'Samples'), CATDS: 1; n = 1
# MYLK3 = details: read-out: apparent Kd; compound concentrations: 100 nM and 1000 nM (sheet 'Samples'), CATDS: 0.35775008511520401; n = 1
# T10 = system: T1, T10; details: read-out: apparent Kd; compound concentrations: 100 nM and 1000 nM (sheet 'Samples'), CATDS: 0.30543908388735203; n = 1
# T1 construct: gene NAT10
# TTK = details: read-out: apparent Kd; compound concentrations: 100 nM and 1000 nM (sheet 'Samples'), CATDS: 0.34120640497056598; n = 1
# PDXK = details: read-out: apparent Kd; compound concentrations: 100 nM and 1000 nM (sheet 'Samples'), CATDS: 1; n = 1
# PKN2 = details: read-out: apparent Kd; compound concentrations: 100 nM and 1000 nM (sheet 'Samples'), CATDS: 0.34889068310517501; n = 1
# PIK3C3 = details: read-out: apparent Kd; compound concentrations:100 nM and 1000 nM (sheet 'Samples'); n = 1
# PIK3CB = details: read-out: apparent Kd, compound concentrations: 100 nM and 1000 nM (sheet 'Samples'), n = 1
# PIK3CA = details: read-out: apparent Kd; compound concentrations:100 nM and 1000 nM (sheet 'Samples'); n = 1
# [1] = compound concentrations:100 nM and 1000 nM (sheet 'Samples')
# [2] = compound concentrations: 100 nM and 1000 nM (sheet 'Samples'), CATDS: 1
smiles,measurement,setting,value
COc1ccc(NC(=O)Nc2ccc(C)c(-c3ccc(C(=O)Nc4ccncc4)cc3)c2)cc1 [GSK1398475A],potency estimated from few doses,PDGFRB,1680 nM
O=C(Nc1n[nH]c2cc(-c3cccc(F)c3F)ccc12)C1CC1 [SB-733894],potency estimated from few doses,"NLK; compound concentrations: 100 nM and 1000 nM (sheet 'Samples'), CATDS: 0.29749178894258499",1860 nM
same,potency estimated from few doses,STK4,1990 nM
same,potency estimated from few doses,TNIK,808 nM
COc1cccc(-c2nc(-c3ccccc3)[nH]c2-c2ccncc2)c1 [SB-610250],potency estimated from few doses,MAPK14; [1],1050 nM
same,potency estimated from few doses,MAPKAPK2; [1],1480 nM
same,potency estimated from few doses,NQO2; [1],131 nM
same,potency estimated from few doses,PHKG2,2340 nM
same,potency estimated from few doses,PIM2; [1],1940 nM
same,potency estimated from few doses,PIM3,1430 nM
same,potency estimated from few doses,PKN3,1320 nM
same,potency estimated from few doses,RIPK2,204 nM
c1cc(-c2cnn3nc(N4CCOCC4)ccc23)nc(NC2CC2)n1 [GW708336X],potency estimated from few doses,NQO1,1540 nM
Cl.Cl.Cl.N#Cc1ccc(CCNc2nccc(-c3cccc(CN4CCNCC4)c3)n2)cc1.N#Cc1ccc(CCNc2nccc(-c3cccc(CN4CCNCC4)c3)n2)cc1 [GSK2137462A],potency estimated from few doses,PBK; CATDS: 0.354579243895072,1350 nM
same,potency estimated from few doses,"PIK3CD; compound concentrations: 100 nM and 1000 nM (sheet 'Samples'), CATDS: 0.84763293051447697",134 nM
CC(=O)N1CCC(Nc2ncc3cc(Oc4ccc(F)cc4F)c(=O)n(C)c3n2)CC1 [RO5043011-000],potency estimated from few doses,"MAPK14; compound concentrations: 100 nM and 1000 nM (sheet 'Samples'), CATDS: 0.40238945157455502",40.9 nM
same,potency estimated from few doses,MAPKAPK2; [1],14.2 nM
FC(F)(F)c1ccc(-c2cc(-c3c[nH]nc3-c3ccccn3)ccn2)cc1 [GW599550X],potency estimated from few doses,NQO2; [1],1070 nM
same,potency estimated from few doses,TGFBR1,1520 nM
COC(=O)Nc1nc2cc(Oc3ccc(NC(=O)Nc4cccc(C(=O)O)c4)cc3)ccc2[nH]1.Cl [GW701427A],potency estimated from few doses,NQO1,1010 nM
O=C(Nc1n[nH]c2cc(-c3cccc(F)c3)ccc12)C1CC1 [SB-735464],potency estimated from few doses,NLK; [1],1810 nM
same,potency estimated from few doses,PKM,2130 nM
COc1cc(Nc2nccc(N3CCC(NC(=O)c4cc5ccccc5s4)C3)n2)cc(OC)c1OC (stereo not shown) [GSK1379760A],potency estimated from few doses,NQO2; [2],1030 nM
CCOc1cc(C(=O)N2CCC(N3CCN(C)CC3)CC2)ccc1Nc1ncc2c(n1)N(C1CCCC1)c1ccccc1C(=O)N2C [ERK5-IN-1],potency estimated from few doses,MAPK7,813 nM
Cl.Cn1c(=O)c(Oc2ccc(F)cc2)cc2cnc(NC3CCOCC3)nc21 [RO3304882-001],potency estimated from few doses,MAPK14; [2],1030 nM
OCCCNc1nccc(-c2c(-c3cccc(C(F)(F)F)c3)nn3cc(C(F)(F)F)ccc23)n1 [GW630813X],potency estimated from few doses,"MAPK14; compound concentrations: 100 nM and 1000 nM (sheet 'Samples'), CATDS: 0.49980022483794101",1060 nM
same,potency estimated from few doses,"MAPKAPK2; compound concentrations: 100 nM and 1000 nM (sheet 'Samples'), CATDS: 0.50019993493019099",1060 nM
COc1cccc(-c2cc(-c3c[nH]nc3-c3ccccn3)ccn2)c1 [GW680338X],potency estimated from few doses,NQO2; [1],424 nM
Cn1cnc2c(N)ncnc21 [SKF-97623],potency estimated from few doses,NQO2; [2],1300 nM
COc1ccc(-c2oc3ncnc(N)c3c2-c2ccc(NC(=O)Nc3cc(C(F)(F)F)ccc3F)cc2)cc1.Cl [GW768505A],potency estimated from few doses,MYLK3,1430 nM
same,potency estimated from few doses,T10,1970 nM
same,potency estimated from few doses,TTK,1570 nM
N#Cc1cccc(C(=O)c2cnn(-c3ccc(F)cc3)c2N)c1 [RO1153321-000],potency estimated from few doses,PBK; CATDS: 1,1730 nM
CCn1c(-c2ccoc2)nc2cnccc21 [SB-733887],potency estimated from few doses,PDXK,1740 nM
CCn1c(-c2ccncc2)nc2cnccc21 [SB-735216],potency estimated from few doses,"PIK3CD; compound concentrations: 100 nM and 1000 nM (sheet 'Samples'), CATDS: 0.88201100485399897",172 nM
same,potency estimated from few doses,PKN2,2400 nM
Cc1nn2c(=O)cc(N3CCOCC3)nc2n1Cc1cccc(Cl)c1Cl [GSK2342769A],potency estimated from few doses,PIK3C3,8.1 nM
same,potency estimated from few doses,PIK3CB; CATDS: 0.39167168284884402,14.2 nM
same,potency estimated from few doses,PIK3CD; [1],87.6 nM
Cc1c(Cn2c(C)c(C)n3c(=O)cc(N4CCOCC4)nc23)cccc1C(F)(F)F [GSK2328680_KCGS],potency estimated from few doses,PIK3CB; CATDS: 1,45.8 nM
COc1cc(Nc2nccc(N3CCC(NC(=O)Nc4cc(C)ccc4C)C3)n2)cc(OC)c1OC (stereo not shown) [GSK1379762_KCGS],potency estimated from few doses,PIM2; [2],1940 nM
COc1ccc(Nc2nccc(N3CCC(NC(=O)c4cccc(NC(C)=O)c4)C3)n2)cc1 (stereo not shown) [GSK1379732A],potency estimated from few doses,PIK3CD; [2],141 nM
Cl.O=S1CCN(Cc2ccc(-c3ccc4ncnc(Nc5ccc(OCc6ccccc6)c(Cl)c5)c4c3)o2)CC1 [GW583373A],potency estimated from few doses,PIK3CA,213 nM
